This is an account of results in PubChem BioAssay AID602163 (The Scripps Research Institute Molecular Screening Center, 2012).

Molecules are shown by their SMILES. Among all 360,000 compounds or so, about 1,100 (0.31%) were called active. The full list was thinned out, with actives kept by preference. Values without a mark were called inactive. Rule as the data show it: active = activation above about 7.5%; inactive = the rest.

The subject of the test is Methionine sulfoxide reductase A (Bos taurus). The experiment in a line: bovine MsrA enzyme activators, primary screen, biochemical, absorbance, HTS (AID 602163).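 Also: 0% = vehicle and 100% = reference activator.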 To be noted: purified bovine MsrA, absorbance read-out; at 10.6 µM; stronger effect = higher value.
On to `O=C(OCC(=O)N1CCc2ccccc21)C1CCCN1S(=O)(=O)c1ccc(Cl)cc1` (stereo not given), for which the activation was -1.01%.

In the case of `COc1ccc(CCNC(=O)CN2CCC(n3nnc4cc(F)ccc43)CC2)cc1OC`, the activation was -2.2%.

Regarding `Nc1ccn(C2CC(O)C(CO)O2)c(=O)n1` (stereo not given), the activation was -1.31%.

In the case of `COc1ccc(C(=O)COC(=O)c2ccc([N+](=O)[O-])s2)cc1OC`, the activation was 12.4% (active).

As to `CN1CCN(Cc2c(C(=O)N3CCc4ccccc4C3)nc3ccc(Cl)cn23)CC1`, the activation was -13%.

With `Cc1cc(OCc2cc(C(=O)NCc3cc(C(C)C)no3)no2)cc(C)c1Cl`, the activation is -8.01%.

Regarding `O=C(Nc1ccc(S(=O)(=O)Nc2ncccn2)cc1)C12CC3CC(CC(C3)C1)C2`, the activation was -5.78%.

With `COc1cc(C)nc(N2CCCC(C(=O)NCC(C)C)C2)n1` (stereo not given), the activation was -8.78%.

Consider `CCOc1ccc2[nH]c(=S)sc2c1`, for which the activation was 8.43% (active).

As for `CC1(C)CC(=O)C(C=NCc2cccnc2)=C(O)C1`, the activation was -1.39%.

For `NC(N)=Nc1nc2ccc(Br)cc2c(=O)[nH]1`, the activation was -1.23%.

Consider `CN(/C(=N/S(=O)(=O)c1cccs1)c1ccccc1)c1ccc(O)cc1`, for which the activation was -3.66%.

Regarding `CN(C(=O)c1cccc(NC(=O)Cc2ccc(NC(=O)C3CCCN(C(=O)C4CC4)C3)cc2)c1)C1CC1` (stereo not given), the activation is -5.02%.

In the case of `O=c1c2cc(Br)ccc2nc(-c2cccc(Cl)c2)n1O`, the activation is 8.68% (active).

In the case of `O=C(O)/C=C/c1cn(Cc2ccccc2)nc1-c1cccs1`, the activation is 9.05% (active).

As to `S=c1[nH]nc(Nc2ccccc2)s1`, the activation is 3.66%.

Take `COc1ccc(S(=O)(=O)N(C)C)cc1NC(=O)COC(=O)c1n[nH]c2ccccc12`: the activation was -0.9%.

For the compound `O=C(NC1CCCC1)C1c2ccccc2OCC(=O)N1Cc1ccccc1` (stereo not given), the activation is -2.39%.

On to `CSc1ccc(Cl)c(C(=O)OCC(=O)N2CC(C)OC(C)C2)c1` (stereo not given), for which the activation is 1.67%.

In the case of `C=CCn1c(SCC(=O)c2c(N)n(C)c(=O)n(C)c2=O)nc2sc(CC)cc2c1=O`, the activation was 8.63% (active).

As to `Cn1sc(NC(=O)c2ccccc2)nc1=O`, the activation was 14.9% (active).

For the compound `CC(C)c1ccc(Nc2ncccc2C#N)cc1`, the activation was -0.47%.

`O=C(Nc1ccc2c(c1)OCCO2)C(c1ccc(F)cc1)N1CCCCC1` (stereo not given): the activation was -9.07%.

With `Cc1cc(=O)oc2c1ccc1ccccc12`, the activation is -2.71%.

Take `O=C1Oc2ccccc2C(=O)/C1=C/c1ccccc1O`: the activation was -0.91%.

In the case of `O=C(NCCOc1ccccc1)N1[C@H]2CC[C@@H]1C=C(c1ccc(F)cc1OCc1ccccc1)C2`, the activation was -0.63%.

With `CC(C)(C)C(=O)CCN1C(=O)C2(OCCO2)c2ccccc21`, the activation is 10.5% (active).

As for `COc1ccc(C(=O)OCC(=O)c2ccc(C)c(S(=O)(=O)N3CCOCC3)c2)cc1OC`, the activation was -4.43%.

As for `COc1ccc(S(=O)(=O)N2CCOCC2)cc1NC(=O)CC1CC2CCC1C2` (stereo not given), the activation is -3.8%.

For `O=c1onc(-c2cccs2)n1Cc1ccccc1`, the activation was -2.25%.

For the compound `O=S1(=O)C=C(SCCN2CCCC2)c2ccccc21`, the activation is 3.43%.

As to `COc1ccc(Cl)cc1NS(=O)(=O)c1cccc(C(=O)NC2CCC(O)CC2)c1` (stereo not given), the activation was -0.8%.

As for `C=C(C)C1CC=C(C)/C(=N\NC(=O)CNc2ccccc2OC)C1` (stereo not given), the activation is -4.34%.

In the case of `COc1ccc(C(=O)OCC(=O)Nc2ccc3[nH]c(=O)[nH]c3c2)c(OC)c1OC`, the activation is 1.62%.

Take `O=C1C(Sc2cccc(F)c2)=C[C@@]2(O)CC[C@@H](O)[C@]1(Sc1cccc(F)c1)[C@H]2O`: the activation is 11.4% (active).

In the case of `Cn1nnnc1SCC(=O)N1CCN(Cc2ccccc2)CC1`, the activation is 10.8% (active).

For `Brc1ccc(-c2n(-c3ccccn3)c3ccccc3[n+]2-c2ccccn2)cc1`, the activation is -3.31%.

Consider `CCN(CC)C(=O)Cn1cc(S(=O)(=O)CC(=O)NCc2ccc3c(c2)OCO3)c2ccccc21`, for which the activation is -1.14%.

As for `NC(=O)c1cc(-c2cccnc2)nc2ccc(Br)cc12`, the activation was -2.46%.

In the case of `CCOc1ccc2nc(N3CCCN(C(=O)Nc4ccccc4C)CC3)c(C#N)cc2c1`, the activation is -1.05%.

In the case of `CCCCNC(=O)OCCSCCS(=O)(=O)c1ccc(Cl)cc1`, the activation was -0.48%.

Consider `CCn1c(SCC(=O)Nc2cc(C)ccc2C)nnc1-c1cnccn1`, for which the activation was -14%.

`CSCCC1NC(=O)N(CC(=O)Nc2cccc(S(=O)(=O)N3CCCCCC3)c2)C1=O` (stereo not given): the activation was 15.5% (active).

On to `Oc1cc(O)c2c(c1)OC(c1ccc(O)c(O)c1)C(O)C2` (stereo not given), for which the activation was -3.17%.

As for `COc1ccc(C(=O)OCC(=O)c2ccc(Cl)s2)c(OC)c1OC`, the activation was -1.71%.

For the compound `COc1ccc(C(CNC(=O)c2cccnc2SC)N2CCOCC2)cc1` (stereo not given), the activation was -1.39%.

With `NC(=O)COc1ccc(/C=N/NC(=O)C2CCCN2S(=O)(=O)c2ccc(Cl)cc2)cc1` (stereo not given), the activation was 8.7% (active).

Regarding `C=CCn1c(SCC(=O)/C(C#N)=C(\C)N)nc2sc(C)c(C)c2c1=O`, the activation is -12.1%.

`O=C(CSc1ccccc1)Nc1cccc(S(=O)(=O)N2CCCCC2)c1`: the activation is -2.42%.

Consider `O=C(Cc1ccc(F)cc1)NC1CCCC1`, for which the activation is -5.09%.

With `Nn1c(SCC(=O)Nc2ccc3c(c2)CCC3)nnc1C1CC1`, the activation is 0.99%.

In the case of `COC(=O)C1[C@H]2SC(C)(C)C(C(=O)OC)N2C(=O)N1Cc1nc2ccccc2s1` (stereo not given in full), the activation is -2.77%.

Take `Cc1cccc(NC(=O)Cn2c(=O)n(Cc3ccccc3)c(=O)c3c(C)c(C)sc32)c1`: the activation was -2.33%.

With `Cc1[nH]c(C)c(S(=O)(=O)N2CCN(c3cccc(C(F)(F)F)c3)CC2)c1C(=O)N1CCCC1`, the activation is -2.75%.

On to `CC(C)(C)N1C(=O)c2c(C(=O)OCc3ccccc3)[nH]c(-c3ccccc3)c2C1=O`, for which the activation is -2.85%.
